From PubChem BioAssay
Pf growth 96h = P. falciparum growth inhibition at 96 hour, primary screen for plastid delayed-death inhibitors. P. falciparum luciferase reporter growth, 96 h. Potency, µM (titrated, usually from 28.7 µM), inactives show at the highest dose activity change, negative = inhibition, usual class: inhibitors. hit rate 6.9% among 320,000
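Compounds incubated with erythrocytes infected by luciferase-expressing P. falciparum (2% hematocrit, 0.05% parasitemia final) for 96 hours, 37 C in 5% CO2. Growth inhibition scored as decreased luciferase luminescence.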
AmpC inh no detg = blocks E. coli AmpC beta-lactamase in detergent-free assay. AID 485341. AmpC nitrocefin hydrolysis, absorbance 480 nm, 0.0001% Triton. hit rate 0.52% among 330,000. Potency, µM (top dose mostly 57.1 µM), for the others: top-dose activity change, negative = inhibition, hits mostly inhibitors. P00811;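 note: plate controls were no compound for no effect and no enzyme for full effect; nearly all actives have a fitted effect of over 20% in size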
Target sequence (P00811 whole entry, looked up): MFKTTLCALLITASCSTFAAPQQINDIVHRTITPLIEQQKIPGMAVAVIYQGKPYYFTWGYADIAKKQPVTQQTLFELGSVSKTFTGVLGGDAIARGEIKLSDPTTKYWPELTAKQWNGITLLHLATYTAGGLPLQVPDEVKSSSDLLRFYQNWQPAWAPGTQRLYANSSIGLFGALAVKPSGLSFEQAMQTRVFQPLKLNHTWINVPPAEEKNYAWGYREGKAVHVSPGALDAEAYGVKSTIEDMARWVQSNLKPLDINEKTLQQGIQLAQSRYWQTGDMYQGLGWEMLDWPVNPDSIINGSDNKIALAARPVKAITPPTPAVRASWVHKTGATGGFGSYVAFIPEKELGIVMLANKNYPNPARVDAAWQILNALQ
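20 mM phosphate pH 7.0 + 0.01% (detergent screen) or 0.0001% Triton X-100; 5.3 nM AmpC reagent; cpd preinc 15 min RT; nitrocefin (800 uM stock) to start; A480 q20 s × 4 min; Activity was normalised to no-enzyme and no-compound control wells.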
AMA1-RON2 inh = AMA1-RON2 (P. falciparum) interaction inhibition; AlphaScreen AMA1-biotinylated RON2 peptide binding; Potency, µM (titrated, usually from 58.2 µM), for inactives: top-dose activity change, negative = inhibition, most hits filed as inhibitors; hit rate 0.2% among 360,000; AID 720542;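 note: 0% = vehicle wells and -100% = peptide control; nearly all actives have a fitted effect of over 45% in size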
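AMA1 (3D7) with his tag at 25 nM final met compounds first, then biotinylated RON2 peptide at 25 nM; detection used donor plus acceptor beads, 10 µg/mL apiece, read by AlphaScreen after 30 min at room temperature.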
AmpC inh detg = blocks E. coli AmpC beta-lactamase in detergent assay. AmpC hydrolysis of nitrocefin, absorbance 480 nm, 0.01% Triton. P00811. hit rate 0.041% among 370,000. Potency, µM (titrated, usually from 114 µM), without a hit: at the highest dose activity change, negative = inhibition, hits mostly inhibitors;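 note: 0% = no-compound wells and -100% = no-enzyme wells; nearly all actives have a fitted effect of over 25% in size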
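20 mM phosphate pH 7.0 + 0.01% (detergent screen) or 0.0001% Triton X-100; 5.3 nM AmpC reagent; cpd preinc 15 min RT; nitrocefin (800 uM stock) to start; A480 q20 s × 4 min; Activity was normalised to no-enzyme and no-compound control wells.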
Pf growth 48h = inhibits P. falciparum growth in the first generation, 48 h; P. falciparum luciferase growth in erythrocytes, 48 h; Potency, µM (top dose mostly 28.7 µM), for inactives: top-dose activity change, negative = inhibition, usual class: inhibitors; hit rate 5.9% among 310,000; AID 504832
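First compound was added to culture medium, then infected red cells at 0.1% parasitemia and 2% hematocrit (final). After incubation at 37 C under 5% CO2, luciferase detection reagent was dispensed and light output recorded.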
HCV inhibitor = blocks hepatitis C virus | Huh7.5.1 HCVcc-Cre infection, luciferase reporter, 44 h | Potency, µM (highest dose often 41.8 µM), for the others: at the top dose activity change, negative = inhibition, actives largely listed as inhibitors | hit rate 3.4% among 340,000 | AID 651820
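HCVcc-Cre virus at an moi near 0.5 was added right after compound to cells cultured 4 h from seeding (1,000 cells/well). Luciferase activity was determined 44 h later, 15 min after substrate addition at RT.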
Numbers without * were called inactive; [ ] = remark or other dose. Only some compounds are listed: those with a hit (about 11% of all), similar ones and a draw of the others. Calls come from the whole dose curve; as a rule, active = well fitted curve in the direction sought with a large enough effect; inconclusive = small, poorly fitted or top-dose-only effect, or another doubt; inactive = no such curve, though single readings can be large; an effect the other way counts as inactive or inconclusive. Unless noted, % is set by controls: 0 for no effect and ±100 for the full control effect; potency is the fitted concentration of half-maximal effect.

CCN(CC)S(=O)(=O)c1ccc(C(=O)Nc2ccc(OCC(=O)N3CCOCC3)cc2)cc1 was read as Pf growth 96h 0.37µM*, AmpC inh no detg 56.8%, AMA1-RON2 inh -1.4%, AmpC inh detg inconclusive, Pf growth 48h inconclusive and HCV inhibitor 9.9%.
COc1ccccc1NC(=O)Nc1nnc(Cc2ccccc2F)s1 was read as Pf growth 96h 11.6%, AmpC inh no detg -33.8%, AMA1-RON2 inh -9.3%, AmpC inh detg -2.1%, Pf growth 48h -0.4%[0.00184 µM] and HCV inhibitor -28.7%.
`O=C(COC(=O)c1ccc(CO)cc1)c1ccc(S(=O)(=O)N2CCCCC2)cc1` gave Pf growth 96h inconclusive, AmpC inh no detg -14.7%, AMA1-RON2 inh -7.8%, AmpC inh detg -1.0%, Pf growth 48h inconclusive and HCV inhibitor 9.5%.
`CC(CNC(=O)Cn1c(-c2cccs2)cc2cc(Cl)ccc21)c1ccccc1` (centres undefined) gave AmpC inh detg 1.6%.
CCC(=O)N1N=C(c2ccc(NS(=O)(=O)c3ccccc3)cc2)CC1c1ccco1 (centres undefined) was read as AmpC inh no detg -25.1%, AMA1-RON2 inh 0.4% and HCV inhibitor 11.2µM*.
Screening Cc1cc2oc3c(c(=O)c2cc1C)C1(C(=O)N(C)c2ccccc21)N(CCO)C3=O (centres undefined) returned AmpC inh detg -2.1%.
For COc1ccc(CNC(=O)c2cc3c(=O)n4cccc(C)c4nc3s2)cc1 the results were AmpC inh detg 2.1%.
Screening CCOCCCNC1=C(Cl)C(=O)c2ccccc2C1=O returned Pf growth 96h inconclusive, AmpC inh no detg -5.6%, AMA1-RON2 inh inconclusive, AmpC inh detg -2.9%, Pf growth 48h 3.7µM* and HCV inhibitor -12.6%.
`COc1cc2c(cc1OC)CN(C(=O)c1ccc(OC)c(S(=O)(=O)N3CCCC3)c1)CC2` gave Pf growth 96h inconclusive, AmpC inh no detg 55.2%, AMA1-RON2 inh 0.0%, AmpC inh detg 1.5%, Pf growth 48h 11.7µM* and HCV inhibitor -12.9%.
Screening N#CC1=C2N=C(N)c3ccccc3N2C2=C(C(=O)CCC2)C1c1ccccc1F (centres undefined) returned Pf growth 96h inconclusive, AmpC inh no detg -35.1%, AMA1-RON2 inh -13.9%, AmpC inh detg 1.1%, Pf growth 48h -33.9% and HCV inhibitor 6.1%.
Screening COc1ccc(C2=NN(C(=O)CCC(=O)O)C(c3ccccc3)C2)cc1 (centres undefined) returned Pf growth 96h inconclusive, AmpC inh no detg -14.9%, AMA1-RON2 inh 2.8%, AmpC inh detg 3.0%, Pf growth 48h 6.3% and HCV inhibitor 17.9%.
Screening O=C(c1ccco1)N1CCN=C1SCc1ccc(F)cc1 returned Pf growth 96h 47.3%, AmpC inh no detg 8.91µM*, AMA1-RON2 inh 24.8%, AmpC inh detg inconclusive, Pf growth 48h -13.9% and HCV inhibitor 6.8%.
For COc1ccc(NC(=O)C2CCOC2=O)cc1 (centres undefined) the results were AMA1-RON2 inh 2.7% and HCV inhibitor 16.6%.
COc1ccc(OCCCC(=O)Nc2nc(-c3ccccn3)cs2)cc1 was read as Pf growth 96h inconclusive, AmpC inh no detg -32.6%, AMA1-RON2 inh 31.9%, AmpC inh detg 2.5%, Pf growth 48h inconclusive and HCV inhibitor inconclusive.
For CN1C=C/C(=C\c2cc[n+](C)c3ccccc23)c2ccccc21 the results were Pf growth 96h 11.7µM*, AmpC inh no detg -17.1%, AMA1-RON2 inh -14.1%, AmpC inh detg inconclusive, Pf growth 48h inconclusive and HCV inhibitor 4.47µM*.
Screening COc1cc(OC)c(NC(=O)Cc2c(C(=O)O)c(C)cn2C)cc1Cl returned AmpC inh detg -1.0%.
For CCN(CC)CCCn1c(=S)[nH]c2cc(Cl)ccc2c1=O the results were Pf growth 96h 23.2%, AmpC inh no detg 28.2µM*, AMA1-RON2 inh -0.9%, AmpC inh detg inconclusive, Pf growth 48h -4.4% and HCV inhibitor 7.08µM*.
For CCC(Cc1ccccc1)NC(=O)CN1C(=O)CSc2ncccc21 (centres undefined) the results were Pf growth 96h inconclusive, AmpC inh no detg -3.2%, AMA1-RON2 inh 5.6%, AmpC inh detg inconclusive, Pf growth 48h 3.2% and HCV inhibitor 12.6µM*.
Screening CCCCOC(=O)C1=C(C)NC(=O)NC1c1ccccc1 (centres undefined) returned Pf growth 96h 8.28µM*, AmpC inh no detg -11.1%, AMA1-RON2 inh 20.0%, AmpC inh detg -4.8%, Pf growth 48h 5.9% and HCV inhibitor 5.3%.
CCOc1ccc2[nH]c(=O)c(C(c3nnnn3CC3CCCO3)N3CCc4ccccc4C3)cc2c1 (centres undefined) was read as Pf growth 96h -14.2%, AmpC inh no detg 40.5%, AMA1-RON2 inh 0.5%, AmpC inh detg -13.3%, Pf growth 48h 10.4µM* and HCV inhibitor -13.9%.
Screening CCOc1ccc(NC(=O)CSc2nc3ccccc3c(=O)n2CCCC(=O)NCC2CCCO2)cc1 (centres undefined) returned Pf growth 96h -18.6%, AmpC inh no detg -11.0%, AMA1-RON2 inh 14.2%, AmpC inh detg -6.8%, Pf growth 48h -7.9% and HCV inhibitor 3.0%.
`COc1ccc(CCNc2cc(N3CCN(C(=O)c4ccc(C)cc4)CC3)ccc2[N+](=O)[O-])cc1OC` gave Pf growth 96h inconclusive, AmpC inh no detg -33.4%, AmpC inh detg -14.5%, Pf growth 48h inconclusive and HCV inhibitor 4.1%.
`COc1cc(OC)c(NC(=O)c2nn(C)c3c2COc2ccccc2-3)cc1Cl` gave AmpC inh detg -3.0%.
For COC(=O)c1ccc(/C=C/c2c(-c3ccsc3)oc3ccc(N4CCOCC4)cc23)cc1 the results were Pf growth 96h 13.1µM*, AmpC inh no detg -6.3%, AMA1-RON2 inh 1.4%, AmpC inh detg -12.7%, Pf growth 48h inconclusive and HCV inhibitor 12.1%.
For Cc1cccc(C(C)(C)C)c1OCCCCN1CCCC1 the results were Pf growth 96h 9.28µM*, AmpC inh no detg 26.2%, AMA1-RON2 inh -13.8%, AmpC inh detg inconclusive and HCV inhibitor inconclusive.
`COc1ccc(NC(=O)Cn2c(=O)n(CCc3ccccc3)c(=O)c3c4c(sc32)CCCC4)cc1` gave AmpC inh detg -2.1%.
